The values below come from PMC7862700, “An all-to-all approach to the identification of sequence-specific readers for epigenetic DNA modifications on cytosine”.

Holding throughout (assay): DAPPL (digital affinity profiling via proximity ligation, sequencing); 10 mM Tris-HCl pH 7.5, 50 mM NaCl, 1 mM DTT, 4% glycerol, room temperature, 30 min; GST-TFs on glutathione beads, 16-mer random dsDNA library, 0.1% formaldehyde crosslink after washing; high values mean tight binding
Holding throughout (details): protein: recombinant; tags: N-terminal GST; dsDNA, one strand shown

In one assay the target is T1, FLI1 (Homo sapiens, UniProt Q01543 1-452).
T1 sequence: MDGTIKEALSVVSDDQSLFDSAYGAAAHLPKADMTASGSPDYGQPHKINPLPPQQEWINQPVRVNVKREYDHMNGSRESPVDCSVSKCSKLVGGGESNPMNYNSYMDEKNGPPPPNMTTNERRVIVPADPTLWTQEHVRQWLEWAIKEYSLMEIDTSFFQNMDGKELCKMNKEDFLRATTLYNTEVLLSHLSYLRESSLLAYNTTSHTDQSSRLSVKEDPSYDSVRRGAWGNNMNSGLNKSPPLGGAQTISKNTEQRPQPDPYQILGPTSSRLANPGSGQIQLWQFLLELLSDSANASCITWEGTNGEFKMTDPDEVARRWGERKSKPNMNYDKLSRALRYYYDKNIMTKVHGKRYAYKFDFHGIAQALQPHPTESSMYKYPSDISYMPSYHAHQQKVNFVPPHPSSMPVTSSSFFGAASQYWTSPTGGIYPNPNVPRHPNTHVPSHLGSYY
The procedure, abridged:
(§1)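 Binding signal is given per hexamer as its read frequency for a factor divided by its frequency in the tag-only sample. GST-fused human transcription factors were expressed in yeast, captured on glutathione beads, barcoded with DNA and pooled with that sample, then incubated with 200 nmole of a 16-mer random double-stranded DNA library in Tris/NaCl/DTT/glycerol buffer for 30 min at room temperature. The pools were then washed, crosslinked, proximity-ligated, amplified by PCR and sequenced on an Illumina NextSeq500.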

A further assay addresses T2, ELK1 (Homo sapiens, UniProt P19419 1-428).
T2 sequence: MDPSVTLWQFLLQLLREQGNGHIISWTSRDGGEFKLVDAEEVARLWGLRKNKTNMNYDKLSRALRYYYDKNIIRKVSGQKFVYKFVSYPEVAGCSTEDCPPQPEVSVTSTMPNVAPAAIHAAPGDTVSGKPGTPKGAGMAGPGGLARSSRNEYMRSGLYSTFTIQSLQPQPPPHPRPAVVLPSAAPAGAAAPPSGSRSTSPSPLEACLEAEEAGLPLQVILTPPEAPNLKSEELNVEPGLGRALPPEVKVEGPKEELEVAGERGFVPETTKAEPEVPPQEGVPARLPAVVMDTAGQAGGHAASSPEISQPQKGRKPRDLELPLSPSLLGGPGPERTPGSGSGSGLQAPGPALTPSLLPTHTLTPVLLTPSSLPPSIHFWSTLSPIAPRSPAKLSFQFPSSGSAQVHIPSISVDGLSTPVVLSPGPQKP
The procedure, abridged: as §1

The target in a further assay is T3, GABPA (Homo sapiens, UniProt Q06546 1-454).
T3 sequence: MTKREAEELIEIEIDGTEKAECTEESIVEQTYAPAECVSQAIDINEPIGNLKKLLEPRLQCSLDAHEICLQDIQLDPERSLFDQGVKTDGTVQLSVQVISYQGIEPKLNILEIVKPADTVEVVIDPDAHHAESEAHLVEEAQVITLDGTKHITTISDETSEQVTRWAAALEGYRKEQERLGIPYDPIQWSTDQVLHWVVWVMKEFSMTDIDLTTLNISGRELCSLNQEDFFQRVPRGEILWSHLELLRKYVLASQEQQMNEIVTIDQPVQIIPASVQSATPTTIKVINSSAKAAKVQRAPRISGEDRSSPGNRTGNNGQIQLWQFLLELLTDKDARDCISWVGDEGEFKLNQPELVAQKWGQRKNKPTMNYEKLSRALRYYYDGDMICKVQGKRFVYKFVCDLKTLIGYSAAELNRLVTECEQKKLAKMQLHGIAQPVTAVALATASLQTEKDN
The procedure, abridged: as §1

Another assay concerns the target T4, ERG (Homo sapiens, UniProt P11308 1-479).
T4 sequence: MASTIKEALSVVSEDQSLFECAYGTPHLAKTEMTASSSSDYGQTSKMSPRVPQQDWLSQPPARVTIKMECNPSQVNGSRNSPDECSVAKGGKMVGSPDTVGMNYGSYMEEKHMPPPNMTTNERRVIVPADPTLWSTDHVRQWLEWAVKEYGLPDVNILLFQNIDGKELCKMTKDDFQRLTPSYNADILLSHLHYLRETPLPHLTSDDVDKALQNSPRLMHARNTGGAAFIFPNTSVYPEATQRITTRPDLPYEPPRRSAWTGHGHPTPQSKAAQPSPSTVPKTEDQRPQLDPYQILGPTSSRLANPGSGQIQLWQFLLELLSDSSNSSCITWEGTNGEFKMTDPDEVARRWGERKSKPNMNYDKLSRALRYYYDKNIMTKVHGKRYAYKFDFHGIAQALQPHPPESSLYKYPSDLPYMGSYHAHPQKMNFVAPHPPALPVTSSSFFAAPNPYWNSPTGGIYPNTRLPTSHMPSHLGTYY
The procedure, abridged: as §1

The next assay concerns the target ELF1 (Homo sapiens, UniProt P32519 1-619). The method in brief: as §1
For the next assay, the target named is T5, EHF (Homo sapiens, UniProt Q9NZC4 1-300).
T5 sequence: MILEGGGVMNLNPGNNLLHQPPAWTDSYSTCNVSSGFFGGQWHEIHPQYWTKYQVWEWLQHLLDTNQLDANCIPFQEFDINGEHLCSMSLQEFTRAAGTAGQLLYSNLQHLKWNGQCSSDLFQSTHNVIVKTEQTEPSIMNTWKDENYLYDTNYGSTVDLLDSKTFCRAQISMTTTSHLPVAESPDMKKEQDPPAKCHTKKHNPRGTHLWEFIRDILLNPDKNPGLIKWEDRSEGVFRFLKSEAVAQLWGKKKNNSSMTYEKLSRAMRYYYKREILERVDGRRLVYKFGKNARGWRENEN
The procedure, abridged:
as §1

The target in another assay is SPI1 (Homo sapiens, UniProt P17947 1-270). The procedure, abridged:
as §1

For another assay, the target named is SPIB (Homo sapiens, UniProt Q01892 1-262). The procedure, abridged: as §1
SPIB, sequence (Q01892 whole entry): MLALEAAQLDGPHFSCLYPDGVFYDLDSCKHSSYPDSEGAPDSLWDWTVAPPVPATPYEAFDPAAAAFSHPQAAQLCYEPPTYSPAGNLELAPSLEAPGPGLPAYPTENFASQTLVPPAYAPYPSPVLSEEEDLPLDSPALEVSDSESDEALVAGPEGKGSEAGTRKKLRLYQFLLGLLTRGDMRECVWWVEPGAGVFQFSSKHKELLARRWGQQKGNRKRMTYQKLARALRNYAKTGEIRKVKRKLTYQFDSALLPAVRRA
The next assay concerns the target T6, ELK3 (Homo sapiens, UniProt P41970 1-407).
T6 sequence: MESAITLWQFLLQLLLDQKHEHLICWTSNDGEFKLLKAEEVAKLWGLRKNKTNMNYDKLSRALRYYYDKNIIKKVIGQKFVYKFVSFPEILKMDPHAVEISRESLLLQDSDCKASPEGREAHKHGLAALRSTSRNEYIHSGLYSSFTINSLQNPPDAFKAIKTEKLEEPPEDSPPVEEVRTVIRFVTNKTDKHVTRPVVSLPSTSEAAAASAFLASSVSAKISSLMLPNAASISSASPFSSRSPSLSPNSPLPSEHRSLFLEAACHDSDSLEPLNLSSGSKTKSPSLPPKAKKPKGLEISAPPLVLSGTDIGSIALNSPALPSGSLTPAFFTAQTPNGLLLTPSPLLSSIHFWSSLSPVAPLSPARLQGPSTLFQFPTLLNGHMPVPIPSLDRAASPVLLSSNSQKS
The method in brief:
as §1

The next assay concerns the target T7, FEV (Homo sapiens, UniProt Q99581 1-238).
T7 sequence: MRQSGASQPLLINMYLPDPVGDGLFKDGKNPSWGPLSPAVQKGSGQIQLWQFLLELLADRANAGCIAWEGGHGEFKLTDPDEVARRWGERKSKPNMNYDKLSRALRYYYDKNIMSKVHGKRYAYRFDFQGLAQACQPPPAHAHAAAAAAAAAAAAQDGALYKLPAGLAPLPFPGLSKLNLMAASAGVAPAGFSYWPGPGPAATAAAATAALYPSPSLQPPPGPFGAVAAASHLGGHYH
The procedure, abridged:
as §1

In a further assay the target is ETV5 (Homo sapiens, UniProt P41161 1-510). The method in brief:
as §1

In another assay the target is T8, SPIC (Homo sapiens, UniProt Q8N5J4 1-248).
T8 sequence: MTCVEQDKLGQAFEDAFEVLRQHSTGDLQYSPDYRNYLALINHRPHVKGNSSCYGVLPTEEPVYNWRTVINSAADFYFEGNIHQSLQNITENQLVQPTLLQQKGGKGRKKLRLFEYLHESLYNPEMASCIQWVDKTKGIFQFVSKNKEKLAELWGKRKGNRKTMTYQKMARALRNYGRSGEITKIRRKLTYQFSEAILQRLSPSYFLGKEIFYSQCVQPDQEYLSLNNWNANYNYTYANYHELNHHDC
The method in brief: as §1

The target of a further assay is ELF4 (Homo sapiens, UniProt Q99607 1-663). The method in brief: as §1
ELF4, sequence (Q99607 whole entry): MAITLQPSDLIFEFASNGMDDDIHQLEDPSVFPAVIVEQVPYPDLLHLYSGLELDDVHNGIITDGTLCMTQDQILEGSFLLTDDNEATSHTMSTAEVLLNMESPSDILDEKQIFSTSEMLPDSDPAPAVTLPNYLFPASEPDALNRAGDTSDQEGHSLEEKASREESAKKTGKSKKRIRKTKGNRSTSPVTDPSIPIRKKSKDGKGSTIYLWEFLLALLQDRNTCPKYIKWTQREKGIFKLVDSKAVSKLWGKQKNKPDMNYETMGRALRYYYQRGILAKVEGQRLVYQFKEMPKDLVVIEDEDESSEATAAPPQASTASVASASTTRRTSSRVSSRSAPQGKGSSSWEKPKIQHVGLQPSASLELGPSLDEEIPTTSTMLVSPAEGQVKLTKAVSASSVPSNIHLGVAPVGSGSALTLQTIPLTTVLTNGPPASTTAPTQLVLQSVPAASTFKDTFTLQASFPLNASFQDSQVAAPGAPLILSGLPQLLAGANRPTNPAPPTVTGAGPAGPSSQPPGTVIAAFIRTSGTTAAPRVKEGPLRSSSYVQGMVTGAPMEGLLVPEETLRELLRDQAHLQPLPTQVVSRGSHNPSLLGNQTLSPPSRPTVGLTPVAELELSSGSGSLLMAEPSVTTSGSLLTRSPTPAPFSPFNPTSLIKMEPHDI
A further assay has as its target T9, ELK4 (Homo sapiens, UniProt P28324-2 1-405).
T9 sequence: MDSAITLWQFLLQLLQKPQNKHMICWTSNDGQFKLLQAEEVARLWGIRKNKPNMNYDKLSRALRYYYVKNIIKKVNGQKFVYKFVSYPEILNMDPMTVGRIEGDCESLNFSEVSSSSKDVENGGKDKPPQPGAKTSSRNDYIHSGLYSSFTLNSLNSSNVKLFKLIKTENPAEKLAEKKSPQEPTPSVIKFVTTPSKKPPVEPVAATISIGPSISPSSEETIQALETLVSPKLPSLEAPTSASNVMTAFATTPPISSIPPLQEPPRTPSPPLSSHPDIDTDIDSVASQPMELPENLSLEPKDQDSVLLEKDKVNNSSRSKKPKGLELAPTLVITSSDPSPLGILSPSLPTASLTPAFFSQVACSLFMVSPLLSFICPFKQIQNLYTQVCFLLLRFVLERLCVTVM
The method in brief:
as §1

A further assay addresses T10, ETV2 (Homo sapiens, UniProt O00321 1-342).
T10 sequence: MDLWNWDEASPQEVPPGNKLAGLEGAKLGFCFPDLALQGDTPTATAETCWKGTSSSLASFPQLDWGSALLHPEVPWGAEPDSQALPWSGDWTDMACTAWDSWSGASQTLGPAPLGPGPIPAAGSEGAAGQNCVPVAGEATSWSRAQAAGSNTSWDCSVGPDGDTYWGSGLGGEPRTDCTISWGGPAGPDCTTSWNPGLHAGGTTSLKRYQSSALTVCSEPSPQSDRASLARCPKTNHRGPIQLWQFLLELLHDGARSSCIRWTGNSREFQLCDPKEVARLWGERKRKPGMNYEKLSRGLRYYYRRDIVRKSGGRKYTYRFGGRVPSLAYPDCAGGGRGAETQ
The method in brief:
as §1

The target of a further assay is T11, ELF3 (Homo sapiens, UniProt P78545 1-371).
T11 sequence: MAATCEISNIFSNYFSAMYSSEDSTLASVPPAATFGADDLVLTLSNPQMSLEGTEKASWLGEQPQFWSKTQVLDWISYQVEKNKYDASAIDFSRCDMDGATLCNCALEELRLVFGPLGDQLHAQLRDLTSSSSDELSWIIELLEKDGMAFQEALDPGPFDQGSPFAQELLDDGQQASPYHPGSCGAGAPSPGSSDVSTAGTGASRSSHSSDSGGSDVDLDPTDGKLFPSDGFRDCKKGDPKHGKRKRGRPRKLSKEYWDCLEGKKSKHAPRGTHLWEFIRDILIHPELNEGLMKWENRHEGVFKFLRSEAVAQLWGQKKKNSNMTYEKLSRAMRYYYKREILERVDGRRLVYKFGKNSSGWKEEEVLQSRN
The method in brief:
as §1

The next assay has as its target CRX (Homo sapiens, UniProt O43186 1-299). The method in brief: as §1
The target in a further assay is ETV1 (Homo sapiens, UniProt P50549 1-477). The procedure, abridged: as §1
ETV1, sequence (P50549 whole entry): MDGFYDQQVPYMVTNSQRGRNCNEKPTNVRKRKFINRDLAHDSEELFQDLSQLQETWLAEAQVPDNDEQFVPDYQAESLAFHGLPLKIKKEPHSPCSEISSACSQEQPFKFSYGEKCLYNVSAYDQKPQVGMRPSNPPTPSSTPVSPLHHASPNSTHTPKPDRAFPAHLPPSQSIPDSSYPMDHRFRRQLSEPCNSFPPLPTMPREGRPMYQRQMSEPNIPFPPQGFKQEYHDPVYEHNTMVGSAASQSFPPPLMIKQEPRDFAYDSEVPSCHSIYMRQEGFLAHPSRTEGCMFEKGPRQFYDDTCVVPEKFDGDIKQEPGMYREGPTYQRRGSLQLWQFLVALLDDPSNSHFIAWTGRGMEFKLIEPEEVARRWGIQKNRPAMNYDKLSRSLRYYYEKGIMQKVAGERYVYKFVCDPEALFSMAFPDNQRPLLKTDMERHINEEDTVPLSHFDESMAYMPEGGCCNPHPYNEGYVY

ELF1, sequence (P32519 whole entry): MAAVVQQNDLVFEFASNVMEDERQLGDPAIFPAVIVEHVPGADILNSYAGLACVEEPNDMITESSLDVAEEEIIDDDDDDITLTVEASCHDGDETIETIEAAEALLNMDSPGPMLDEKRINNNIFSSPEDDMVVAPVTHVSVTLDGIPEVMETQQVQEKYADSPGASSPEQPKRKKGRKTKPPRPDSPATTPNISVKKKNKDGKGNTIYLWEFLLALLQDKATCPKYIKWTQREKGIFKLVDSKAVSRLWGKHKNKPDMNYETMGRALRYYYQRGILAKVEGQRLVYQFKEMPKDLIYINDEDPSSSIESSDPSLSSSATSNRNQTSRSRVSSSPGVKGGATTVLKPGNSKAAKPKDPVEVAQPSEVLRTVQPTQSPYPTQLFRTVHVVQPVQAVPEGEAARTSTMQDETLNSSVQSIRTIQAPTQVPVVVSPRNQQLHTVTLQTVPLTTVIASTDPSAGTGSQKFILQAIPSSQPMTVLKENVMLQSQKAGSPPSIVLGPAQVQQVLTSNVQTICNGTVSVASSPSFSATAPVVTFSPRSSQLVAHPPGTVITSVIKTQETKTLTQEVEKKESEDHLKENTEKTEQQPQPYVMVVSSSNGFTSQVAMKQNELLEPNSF
ETV5, sequence (P41161 whole entry): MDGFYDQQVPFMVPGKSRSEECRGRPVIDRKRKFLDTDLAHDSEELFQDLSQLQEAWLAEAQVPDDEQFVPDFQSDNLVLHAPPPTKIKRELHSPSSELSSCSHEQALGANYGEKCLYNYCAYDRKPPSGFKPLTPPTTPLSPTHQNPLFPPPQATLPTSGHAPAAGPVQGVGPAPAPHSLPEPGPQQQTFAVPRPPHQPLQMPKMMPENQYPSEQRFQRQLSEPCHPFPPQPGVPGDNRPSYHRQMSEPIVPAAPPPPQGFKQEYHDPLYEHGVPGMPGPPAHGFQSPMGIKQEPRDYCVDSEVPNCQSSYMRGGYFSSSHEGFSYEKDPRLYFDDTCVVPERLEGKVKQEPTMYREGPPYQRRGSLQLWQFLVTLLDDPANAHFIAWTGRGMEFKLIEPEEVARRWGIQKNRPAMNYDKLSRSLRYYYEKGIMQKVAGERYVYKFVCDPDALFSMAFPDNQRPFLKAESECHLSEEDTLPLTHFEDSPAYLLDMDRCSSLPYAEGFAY
CRX, sequence (O43186 whole entry): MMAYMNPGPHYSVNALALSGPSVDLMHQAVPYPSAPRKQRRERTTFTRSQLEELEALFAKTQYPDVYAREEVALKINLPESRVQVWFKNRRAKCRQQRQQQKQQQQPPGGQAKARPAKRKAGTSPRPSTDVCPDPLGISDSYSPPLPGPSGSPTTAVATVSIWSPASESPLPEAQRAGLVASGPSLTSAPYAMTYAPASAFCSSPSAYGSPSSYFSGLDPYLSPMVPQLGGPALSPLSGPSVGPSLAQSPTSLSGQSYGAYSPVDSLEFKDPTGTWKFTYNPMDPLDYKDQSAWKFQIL

TGCAAT: the binding signal with FLI1 is 1.18 fold enrichment (6-mer frequency, TF over GST control); with ELK1 it was 1.21 fold enrichment (6-mer frequency, TF over GST control); with GABPA, 1.15 fold enrichment (6-mer frequency, TF over GST control); with ERG, 1.09 fold enrichment (6-mer frequency, TF over GST control); in the assay with ELF1, 1.18 fold enrichment (6-mer frequency, TF over GST control); with EHF, 1.12 fold enrichment (6-mer frequency, TF over GST control). Moreover, the binding signal with SPI1 was 1.19 fold enrichment (6-mer frequency, TF over GST control); with SPIB, 1.16 fold enrichment (6-mer frequency, TF over GST control); with ELK3, 1.19 fold enrichment (6-mer frequency, TF over GST control); with FEV, 1.2 fold enrichment (6-mer frequency, TF over GST control); in the assay with ETV5, 1.21 fold enrichment (6-mer frequency, TF over GST control); in the assay with SPIC, 1.14 fold enrichment (6-mer frequency, TF over GST control). In addition, the binding signal with ELF4 is 1.2 fold enrichment (6-mer frequency, TF over GST control); with ELK4, 1.28 fold enrichment (6-mer frequency, TF over GST control); in the assay with ETV2 it was 1.04 fold enrichment (6-mer frequency, TF over GST control); with ELF3, 1.24 fold enrichment (6-mer frequency, TF over GST control); with CRX, 1.03 fold enrichment (6-mer frequency, TF over GST control); in the assay with ETV1, 1.26 fold enrichment (6-mer frequency, TF over GST control).

Take GGATAT: the binding signal is 1.61 fold enrichment (6-mer frequency, TF over GST control) with FLI1; 1.65 fold enrichment (6-mer frequency, TF over GST control) in the assay with ELK1; 1.45 fold enrichment (6-mer frequency, TF over GST control) in the assay with GABPA; 2 fold enrichment (6-mer frequency, TF over GST control) with ERG; 1.48 fold enrichment (6-mer frequency, TF over GST control) with ELF1; 1.55 fold enrichment (6-mer frequency, TF over GST control) in the assay with EHF. Moreover, the binding signal was 1.37 fold enrichment (6-mer frequency, TF over GST control) with SPI1; 1.58 fold enrichment (6-mer frequency, TF over GST control) in the assay with SPIB; 1.55 fold enrichment (6-mer frequency, TF over GST control) in the assay with ELK3; 3.83 fold enrichment (6-mer frequency, TF over GST control) in the assay with FEV; 1.71 fold enrichment (6-mer frequency, TF over GST control) with ETV5; 1.53 fold enrichment (6-mer frequency, TF over GST control) in the assay with SPIC. For the same sequence, the binding signal in the assay with ELF4 is 1.38 fold enrichment (6-mer frequency, TF over GST control); with ELK4 it was 1.48 fold enrichment (6-mer frequency, TF over GST control); with ETV2 it was 1.55 fold enrichment (6-mer frequency, TF over GST control); with ELF3 it was 1.78 fold enrichment (6-mer frequency, TF over GST control); with CRX it was 1.09 fold enrichment (6-mer frequency, TF over GST control); with ETV1, 1.62 fold enrichment (6-mer frequency, TF over GST control).
